Source: PubChem (National Center for Advancing Translational Sciences (NCATS))
Sampled rows, rich in hits. Any-hit rate of the full collection: about 19%.
RORg inh: blocks mouse ROR gamma transcriptional activity. P51450. Drosophila S2 Gal4-RORgamma UAS-luciferase reporter, 20 h. Potency, µM (doses to about 53.6 µM), for inactives: at the top dose activity change, negative = inhibition, usual class: inhibitors. hit rate 5.4% among 310,000; note: nearly all actives have a fitted effect of over 60% in size
Target sequence (P51450 whole entry, looked up, the tested form may be a part): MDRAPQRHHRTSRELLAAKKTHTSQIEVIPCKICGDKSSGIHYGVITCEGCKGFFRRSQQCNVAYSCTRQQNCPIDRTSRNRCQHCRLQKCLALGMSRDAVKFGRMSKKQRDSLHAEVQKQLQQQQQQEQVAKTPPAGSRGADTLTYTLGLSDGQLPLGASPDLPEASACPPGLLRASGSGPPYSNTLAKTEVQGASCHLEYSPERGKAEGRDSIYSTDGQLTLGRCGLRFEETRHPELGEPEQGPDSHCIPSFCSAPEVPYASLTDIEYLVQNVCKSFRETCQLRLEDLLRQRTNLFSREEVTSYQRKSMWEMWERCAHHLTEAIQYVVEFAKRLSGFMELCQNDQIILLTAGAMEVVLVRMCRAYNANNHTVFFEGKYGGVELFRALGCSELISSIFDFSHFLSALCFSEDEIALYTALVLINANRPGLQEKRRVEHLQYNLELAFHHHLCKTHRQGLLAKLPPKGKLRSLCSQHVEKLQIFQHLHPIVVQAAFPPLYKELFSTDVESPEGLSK
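Luciferase reporter read in Schneider cells carrying Gal4-RORγ (mouse) and UAS-Photinus luciferase; cells given compound 1 h before 700 uM copper sulfate induction, then incubated 20 h at ambient temperature.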
DT40 TDP1 CPT: growth inhibition of DT40 Tdp1-/-;hTDP1 cells with camptothecin (screen for TDP1 inhibitors). chicken DT40 Tdp1-/-;hTDP1 cells + 20 nM CPT, ATP luminescence, 48 h. Potency, µM (doses to about 46.2 µM), for the others: at the highest dose activity change, negative = growth inhibition, usual class: inhibitors. hit rate 12% among 420,000. AID 686979; note: nearly all actives have a fitted effect of over 55% in size
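Cell growth measured by CellTiter-Glo luminescence after a minimum 48 h, 37 C compound exposure with 20 nM CPT in Tdp1-knockout DT40 cells stably expressing hTDP1, seeded 400/well; qHTS titration format.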
VP16 counter: Gal4-VP16 reporter inhibition counter-screen; Drosophila S2 Gal4-VP16 UAS-luciferase, luminescence, 20 h; Potency, µM (titrated, usually from 53.6 µM), for the others: at the highest dose activity, negative = inhibition, most hits filed as inhibitors; hit rate 3.5% among 310,000; AID 2546;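 note: Gal4-VP16 expression switched on by copper sulfate through the metallothionein promoter; nearly all actives have a fitted effect of over 50% in size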
DT40 TDP1 no CPT: qHTS for Inhibitors of human tyrosyl-DNA phosphodiesterase 1 (TDP1): qHTS in cells in absence of CPT | Potency, µM (doses to about 46.2 µM), without a hit: top-dose activity change, negative = growth inhibition, usual class: inhibitors | AID 686978, 2013 | hit rate 15% among 420,000 | DT40 Tdp1-/- hTDP1 cells, no CPT, ATP luminescence, 48 h; note: nearly all actives have a fitted effect of over 55% in size
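Seeded 400 DT40-hTDP1 cells/well (vehicle DMSO, no 20 nM CPT); pinned compounds; ≥48 hr at 37 °C; CellTiter-Glo luminescence as viability measure.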
TDP1 inh: TDP1 (human) enzyme inhibition; recombinant TDP1, AlphaScreen DNA substrate cleavage; AID 485290; Q9NUW8; hit rate 0.28% among 350,000; Potency, µM (titrated, usually from 130 µM), inactives show top-dose activity change, negative = inhibition, usual class: inhibitors; note: nearly all actives have a fitted effect of over 40% in size
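Steps: enzyme plus compound, 15 min RT; add biotin/phosphotyrosine-FITC oligonucleotide (15 nM final), react 5 min; add donor/acceptor beads (10 ug/ml final), 10 min; read AlphaScreen. Tdp1 at 1 nM final.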
* hit, by the source's call; [ ] = dose if it differs, or a comment. Calls come from the whole dose curve; as a rule, active = well fitted curve in the direction sought with a large enough effect; inconclusive = small, poorly fitted or top-dose-only effect, or another doubt; inactive = no such curve, though single readings can be large; an effect the other way counts as inactive or inconclusive. % is set by controls: 0 for no effect and ±100 for the full control effect; potency is the fitted concentration of half-maximal effect.

How did O=[N+]([O-])c1cccc(-c2ccc3nnc(SCc4ccccn4)n3n2)c1 do in these assays?
RORg inh: 4%; DT40 TDP1 CPT: -3%; VP16 counter: 7%; DT40 TDP1 no CPT: -2%; TDP1 inh: -1%

Results for COc1ccc2nc(NC(=O)c3sc4nc(C)cc(C)c4c3N)sc2c1 ?
RORg inh: 0.04µM*; DT40 TDP1 CPT: -5%; VP16 counter: inconclusive; DT40 TDP1 no CPT: inconclusive

How did COc1ccc(O)c(C(=O)c2cc(C(=O)NCCc3ccccc3)c(=O)n(CCc3ccccc3)c2)c1 do in these assays?
RORg inh: 23%; DT40 TDP1 CPT: 18µM*; VP16 counter: -8%; DT40 TDP1 no CPT: 15µM*; TDP1 inh: 3%

Results for CC(C)C1C(=O)Nc2ccc(S(=O)(=O)NCc3ccc(Cl)cc3)cc21 (stereo not given) ?
DT40 TDP1 CPT: 23µM*; DT40 TDP1 no CPT: 16µM*; TDP1 inh: 6%

What do the screens show for `Cc1nc(SCC(=O)N(C)Cc2ccco2)c2c(C)c(C)sc2n1`?
RORg inh: 8%; DT40 TDP1 CPT: 16µM*; VP16 counter: -13%; DT40 TDP1 no CPT: inconclusive; TDP1 inh: 3%

How did Cc1nn2c(-c3ccccc3)ccnc2c1Br do in these assays?
RORg inh: -3%; DT40 TDP1 CPT: inconclusive; VP16 counter: 2%; DT40 TDP1 no CPT: inconclusive

What do the screens show for `CC(=O)c1cccc(-c2ccnc3c2CC(C(=O)NCc2cccs2)O3)c1` (stereo not given)?
DT40 TDP1 CPT: 0.73µM*; DT40 TDP1 no CPT: 0.73µM*

Results for COc1cccc(/C=N\NC(=O)c2ccc(C)nc2)c1 ?
RORg inh: inconclusive; DT40 TDP1 CPT: 4%; VP16 counter: 8%; DT40 TDP1 no CPT: 0%

What do the screens show for `CC1(C(=O)NS(=O)(=O)c2ccc3c(c2)CCO3)CCN1C(=O)C1(c2ccc(Cl)cc2)CC1` (stereo not given)?
DT40 TDP1 CPT: -21%; DT40 TDP1 no CPT: -12%

What do the screens show for `COc1ccc(NC(=O)CSCC(=O)N2c3ccccc3CCc3ccccc32)cc1`?
RORg inh: -8%[10 µM]; DT40 TDP1 CPT: inconclusive; VP16 counter: -2%; DT40 TDP1 no CPT: inconclusive; TDP1 inh: 3%

Results for O=C(CCN1CCCC1)c1cccs1 ?
RORg inh: 6%; DT40 TDP1 CPT: 0.73µM*; VP16 counter: -1%; DT40 TDP1 no CPT: 1.5µM*; TDP1 inh: 11%

How did COC(=O)C(c1ccccc1)C1(O)CC(C)N(C)CC1C (stereo not given) do in these assays?
RORg inh: -24%; DT40 TDP1 CPT: 13%; VP16 counter: -5%; DT40 TDP1 no CPT: 4%

Results for CC12CCC(C(=O)NCc3ccccc3Cl)(OC1=O)C2(C)C (stereo not given) ?
RORg inh: 1%; DT40 TDP1 CPT: -5%; VP16 counter: -2%; DT40 TDP1 no CPT: inconclusive; TDP1 inh: 0%

What do the screens show for `COc1ccc(/C=N/NC(=O)c2c(C)nc3ccc(Br)cn23)cc1OC`?
RORg inh: 5%; DT40 TDP1 CPT: 8.2µM*; VP16 counter: -19%; DT40 TDP1 no CPT: 7.3µM*; TDP1 inh: -3%

What do the screens show for `C/C(=N\NC(=O)Cc1cc(=O)[nH][nH]1)c1cccc([N+](=O)[O-])c1`?
RORg inh: 10%; DT40 TDP1 CPT: -3%; VP16 counter: 5%; DT40 TDP1 no CPT: 14%; TDP1 inh: 11%

What do the screens show for `Cn1c(=O)c2c(ncn2Cc2ccc(Cl)c(Cl)c2)n(C)c1=O`?
RORg inh: 22%; DT40 TDP1 CPT: 23µM*; VP16 counter: inconclusive; DT40 TDP1 no CPT: 12µM*; TDP1 inh: 0%

How did Cc1cc(Nc2ccc(F)cc2C)n2nc(C)nc2n1 do in these assays?
RORg inh: 5%; DT40 TDP1 CPT: -11%; VP16 counter: -5%; DT40 TDP1 no CPT: -8%; TDP1 inh: 2%
